Shown is part of a subset that was picked to be rich in hits.
FECH inh: inhibitors of human ferrochelatase, primary screen, biochemical, purified FECH, Ni-mesoporphyrin absorbance; hit rate 3.3% among 20,000; calls only at 10 µM (by protocol); Ni-mesoporphyrin absorbance 550 nm; Ferrochelatase, mitochondrial (Homo sapiens), P22830; AID 1671448, 2021;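 active means enzyme reaction rate more than 3 SD below the solvent-only control wells on the same plate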;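 further: lower slope than DMSO wells means FECH inhibition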
Target sequence (P22830 whole entry, looked up): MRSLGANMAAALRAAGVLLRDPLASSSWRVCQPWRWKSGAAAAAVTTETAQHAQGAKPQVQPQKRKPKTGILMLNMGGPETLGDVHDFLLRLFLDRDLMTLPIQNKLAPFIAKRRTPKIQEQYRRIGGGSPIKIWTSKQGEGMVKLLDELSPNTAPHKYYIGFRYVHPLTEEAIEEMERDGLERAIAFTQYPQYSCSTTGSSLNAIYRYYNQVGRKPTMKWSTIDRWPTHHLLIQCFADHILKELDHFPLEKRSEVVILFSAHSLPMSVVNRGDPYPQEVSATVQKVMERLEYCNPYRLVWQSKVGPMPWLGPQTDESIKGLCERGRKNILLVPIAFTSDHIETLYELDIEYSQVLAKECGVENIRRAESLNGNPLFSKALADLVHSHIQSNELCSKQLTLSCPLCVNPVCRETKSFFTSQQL
* marks the source's active call; other numbers are inactive results.

For Cc1ccccc1C1=CCN(c2ncc(NS(=O)(=O)c3ccc(F)cc3)cc2C(=O)O)CC1 the results were FECH inh inactive.
Screening CCC(=O)Nc1ccccc1-c1nnc(SC(C)C(=O)Nc2ccc(OC)cc2)[nH]c1=O (configuration not stated) returned FECH inh inactive.
CC(C)Cc1cc(CNc2ncnc3sc4c(c23)CCNC4)no1 was read as FECH inh inactive.
For COc1ccc(Nc2nc(N3CCN(C)CC3)nc3c2cnn3-c2ccccc2)cc1 the results were FECH inh inactive.
Screening Cc1cc(C)cc(NC(=O)N2CCC(n3cnc4cccnc43)CC2)c1 returned FECH inh inactive.
`CCCc1c(C)nc2ncnn2c1Sc1ccc(NC(=O)Cc2ccc(OC)cc2)cc1` gave FECH inh inactive.
For Cc1ccc(C2=CC(c3ccc(F)cc3)n3nc(NS(=O)(=O)c4ccc(C)cc4)nc3N2)cc1 (configuration not stated) the results were FECH inh inactive.
Cc1ccc(NC(=O)CN2CCN(Cc3ccc(Cl)cc3)S2(=O)=O)cc1C was read as FECH inh inactive.
Cc1ccc(N2C(=O)N(Cc3ccc(C(C)(C)C)cc3)c3ccccc3S2(=O)=O)cc1F was read as FECH inh inactive.
`CC(C)Cn1c(CNS(=O)(=O)c2ccc(F)cc2)nc2cccnc21` gave FECH inh inactive.
Screening CCc1c(C)nc2ncnn2c1Sc1ccc(NC(=O)c2ccccc2OC)cc1 returned FECH inh active.
NC1(C(=O)O)CCN(Cc2ccc(OCC(=O)N3CCCCC3)cc2)C1 (configuration not stated) was read as FECH inh inactive.
Cc1cc(C)n(-c2ccc(F)cc2-c2nccn2CCc2cnc[nH]2)n1 was read as FECH inh inactive.
Screening CCCc1c(C)nc2ncnn2c1Sc1ccc(NC(=O)c2ccccc2C)cc1 returned FECH inh active.
Screening CCc1c(C)nc2ncnn2c1Sc1ccc(NC(=O)c2ccccc2)cc1 returned FECH inh inactive.
For CC(C)n1cnc2nc(CSc3ccccc3NC(=O)c3ccc(F)c(Cl)c3)cc(=O)n21 the results were FECH inh inactive.
Screening Cc1ccc(C(=O)Nc2cc(C)nn2-c2ncnc3c2cnn3-c2cccc(C)c2C)cc1 returned FECH inh active.
For COc1ccc(NCc2cc(=O)n3[nH]c(-c4ccc(C(C)(C)C)cc4)nc3n2)c(OC)c1 the results were FECH inh inactive.
For COc1ccccc1CNC(=O)c1nc(N2CCCC2)c2oc3ccccc3c2n1 the results were FECH inh inactive.
`Fc1cccc(Nc2nc(N3CCN(c4ccccc4)CC3)nc3c2cnn3-c2ccccc2)c1` gave FECH inh inactive.
CCOc1ccc(N2CC(NC(=O)c3ccccc3)CC2=O)cc1 (configuration not stated) was read as FECH inh inactive.
COc1ccccc1C(=O)Nc1ccccc1Sc1c(C)c(C)nc2ncnn12 was read as FECH inh inactive.
`CC(=O)N1c2ccc(S(=O)(=O)N3CCOCC3)cc2CC1C(=O)NCCN1CCCC1` (configuration not stated) gave FECH inh active.
`O=C(NCCc1ccccc1)c1ccc(CN2C(=O)CCn3nc(-c4ccccc4)cc32)cc1` gave FECH inh inactive.
Screening Cc1cc(C(=O)N2CCC(C(C)N3CCOCC3)CC2)ccc1F (configuration not stated) returned FECH inh inactive.
For COc1ccc(C2C=C(c3ccccc3)Nc3nc(N4C(=O)CCC4=O)nn32)cc1 (configuration not stated) the results were FECH inh inactive.
For CCCN1CCN(S(=O)(=O)c2ccc3c(c2)CCN3C(=O)CCC(=O)N2CCCCCC2)CC1 the results were FECH inh inactive.
`C[C@@]1(O)CCN(C(=O)Cc2ccc(O)cc2)C[C@@H]1Cc1ccccc1` gave FECH inh inactive.
Cc1nc(OCC(=O)NC2CCCCC2)c2c(C)c(C)oc2n1 was read as FECH inh inactive.
`O=C(NC1CCCCC1)c1nc[nH]c1C(=O)NC1CCC(O)CC1` (configuration not stated) gave FECH inh inactive.
Cc1ccccc1NCc1cc(=O)n2[nH]c(NCc3ccc(F)cc3)nc2n1 was read as FECH inh active.
Screening CC1(C(=O)NC2CCCC2)C(=O)n2c(cc3cc(Cl)ccc32)C(=O)N1Cc1ccccc1 (configuration not stated) returned FECH inh inactive.
For CCOC(=O)C1CCN(S(=O)(=O)c2cc(N3C(=O)CCS3(=O)=O)ccc2C)CC1 the results were FECH inh inactive.
`CC1(C)CC(CCNc2ncnc3c2CCNC3)(c2ccccc2)CCO1` (configuration not stated) gave FECH inh inactive.
CCC(=O)Nc1ccccc1-c1nnc(SCC(=O)Nc2cccc(C)c2C)[nH]c1=O was read as FECH inh inactive.
Screening CCN(CC)CCNc1nc(Nc2cccc(OC)c2)c2cnn(-c3ccccc3)c2n1 returned FECH inh inactive.
Screening CCc1ccc(S(=O)(=O)N2CCN(Cc3nc4cccnc4n3-c3ccc(C)cc3)CC2)cc1 returned FECH inh inactive.
For O=C(CN1CCCN(Cc2ccccc2Cl)S1(=O)=O)Nc1ccc(F)c(Cl)c1 the results were FECH inh active.
CC(C)CC(=O)Nc1nc2n(n1)C(c1ccc(F)cc1)C=C(c1ccc(Cl)cc1)N2 (configuration not stated) was read as FECH inh inactive.
Screening COc1ccc(C)cc1Nc1c(-c2ccc3c(c2)CCCC3)c(=O)c1=O returned FECH inh inactive.
Cc1ccc(S(=O)(=O)NCCn2c(C(F)(F)F)nc3cccnc32)cc1C was read as FECH inh inactive.
`CN1CC(=O)N(CC(=O)Nc2cccc(-c3ccno3)c2)c2ccccc2C1=O` gave FECH inh inactive.
For Cc1nc2nc(-c3ccccc3)nn2c(Sc2ccccc2NC(=O)C2CC2)c1C the results were FECH inh inactive.
COC(=O)[C@]1(C)N[C@H](c2cccc(-c3ccco3)c2)[C@@H]2C(=O)N(C)C(=O)[C@@H]21 was read as FECH inh inactive.
Screening O=C(CN1CCCN(Cc2ccccc2Cl)S1(=O)=O)Nc1ccccc1 returned FECH inh inactive.
For CCc1ccccc1NC(=O)CN1CCN(Cc2ccc(F)cc2Cl)S1(=O)=O the results were FECH inh inactive.
For Cc1cccc(CC(=O)Nc2cc(C)nn2-c2ncnc3c2cnn3-c2ccc(C)cc2C)c1 the results were FECH inh inactive.
For Clc1ccc(Nc2nc(NCc3ccccc3)nc3c2cnn3-c2ccccc2)cc1 the results were FECH inh inactive.
Screening Cc1ccc(C)c(CN2CC(=O)N(Cc3ccc(Cl)cc3)c3ccccc3S2(=O)=O)c1 returned FECH inh active.
For O=C(CN1CCCN(Cc2ccc(Cl)cc2)S1(=O)=O)Nc1cccc(Cl)c1 the results were FECH inh active.
Cc1ccc(NS(=O)(=O)c2ccc(N)c(S(N)(=O)=O)c2)cc1Cl was read as FECH inh inactive.
For COc1cccc(-c2cc(N3CCN(C(=O)Nc4ccc(Br)cc4F)CC3)ncn2)c1 the results were FECH inh inactive.
COC(=O)CC1=CC(=O)N(CC(=O)Nc2cccc(SC)c2)c2ccccc2N1 was read as FECH inh inactive.
CN(C)C(C(=O)NCC1(O)CCCCC1)c1cccc(F)c1 (configuration not stated) was read as FECH inh active.
`CCc1c(C)nc2ncnn2c1Sc1ccc(NC(=O)c2ccc(OC)cc2)cc1` gave FECH inh inactive.
`CC(C)c1cc(C(=O)N2CCNCC2C(=O)N2CCCC2)cs1` (configuration not stated) gave FECH inh inactive.
For COc1ccc(CNS(=O)(=O)c2cc(N3C(=O)CCS3(=O)=O)ccc2C)cc1OC the results were FECH inh active.
Cc1c(Cl)cccc1NC(=O)CN1CCN(Cc2ccc(F)cc2Cl)S1(=O)=O was read as FECH inh active.

Bioassay records (PubChem BioAssay)
